For part of these data: Entries with a potency or affinity are not part of this list. Calls of active or inactive are those of the source.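 Rule for the calls, unless noted: active = fitted half-maximal concentration within 10 nM to 100 µM, steepness 0.5 to 2, significant signal drop, low assay interference; inactive = the rest.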
How the values were obtained:
[1] = biological target: Cell division control protein 42 homolog (Homo sapiens) (UniProt P60953); assay: activated mutant Cdc42 GTP-binding inhibitors, dose response, biochemical, multiplex bead flow cytometry, Bodipy-FL-GTP (AID 1333;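 active = fitted half-maximal concentration within the tested dose range, moderate curve steepness, a statistically real signal drop, and little compound fluorescence or tag-binding interference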)
[2] = biological target: Cell division control protein 42 homolog (Homo sapiens) (UniProt P60953); assay: wildtype Cdc42 GTP-binding inhibitors, dose response, biochemical, multiplex bead flow cytometry, Bodipy-FL-GTP (AID 1334;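 active = fitted half-maximal concentration within the tested range, moderate curve steepness, significant signal drop, and little compound fluorescence or bead-linkage interference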); conditions: bead-based flow cytometry, Bodipy-FL-GTP binding to GST-Cdc42; at 100 µM (top of the series) unless noted
[3] = biological target: GTPase HRas (Homo sapiens) (UniProt P01112); assay: inhibitors of GTP binding to wildtype Ras, dose response, biochemical, multiplex bead flow cytometry (AID 1335); conditions: bead-based flow cytometry, Bodipy-GTP binding to GST-Ras; at 100 µM (top of the series) unless noted
[4] = test system: Ras-related protein Rab-7a (dog), GTP binding; assay: Rab7 GTP binding inhibitors, potency, dose response, biochemical, wildtype, multiplex bead flow cytometry (AID 1336; call rule not given here)
[5] = biological target: Ras-related C3 botulinum toxin substrate 1 (Homo sapiens) (UniProt P63000); assay: wildtype Rac1 GTP binding inhibitors, dose response, biochemical, multiplex bead flow cytometry (AID 1340;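 active = dose curve with midpoint inside tested range, moderate steepness, plateau gap beyond fit error, low compound glow and bead-link interference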); conditions: GST-Rac1 beads, Bodipy-FL-GTP binding; at 100 µM (top of the series) unless noted
[6] = biological target: GTPase HRas (Homo sapiens) (UniProt P01112); assay: activated Ras mutant GTP binding inhibitors, dose response, biochemical, multiplex bead flow cytometry (AID 1341;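 active = dose-response curve with midpoint inside the tested range, moderate steepness, significant amplitude and little compound fluorescence or bead-attachment interference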;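 note: GST-tagged constitutively activated Ras mutant immobilized on beads and multiplexed with other GTPases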)

Sequence of Cell division control protein 42 homolog (Homo sapiens) (P60953 whole entry, looked up): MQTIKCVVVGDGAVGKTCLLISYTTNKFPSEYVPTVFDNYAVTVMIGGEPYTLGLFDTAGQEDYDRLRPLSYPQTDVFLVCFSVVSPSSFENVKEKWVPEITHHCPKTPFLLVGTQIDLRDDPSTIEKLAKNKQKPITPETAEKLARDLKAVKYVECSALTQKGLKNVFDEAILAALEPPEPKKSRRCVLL
Sequence of GTPase HRas (Homo sapiens) (P01112 whole entry, looked up): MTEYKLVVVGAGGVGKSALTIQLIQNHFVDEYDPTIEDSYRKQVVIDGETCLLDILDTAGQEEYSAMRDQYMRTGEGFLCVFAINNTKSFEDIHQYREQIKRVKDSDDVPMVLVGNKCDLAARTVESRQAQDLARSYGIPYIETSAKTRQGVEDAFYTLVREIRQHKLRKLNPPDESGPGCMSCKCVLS

SMILES | outcome [1] | fluorescence, percent of control (lower = inhibition) [2] [%] | GTP binding, percent of control [3] [%] | outcome [4] | GTP binding signal, raw median fluorescence (lower = inhibition) (MCF (arbitrary fluorescence units)) [5] | outcome [6]
O=C(O)C1C(C(=O)Nc2ccc(Cl)cc2)C2C=CC1C21CC1 (stereo not given) | inactive | 86.8 | 149 | inactive | 173 | inactive
CCOc1ccc(NCc2ccccc2OCc2cccc(F)c2)cc1 | inactive | 69.4 | 68.1 | inactive | 0 | inactive
CS(=O)(=O)N1CCN(C(=O)C2c3ccccc3Oc3ccccc32)CC1 | inactive | 36.7 | 78.7 | inactive | 268 | inactive
CCCCOC(=O)c1cccnc1SCCc1ccccc1 | inactive | 48.2 | 125 | inactive | 69.8 | inactive
N#Cc1c2c(c(-c3ccccc3Cl)[nH]c1=S)CCCC2 | inactive | 28.8 | 78.4 | inactive | 248 | inactive
Cc1cccc(CSc2ncccc2C(=O)O)c1 | inactive | 69.2 | 70.8 | inactive | 314 | inactive
N#C/C(=C\c1ccc(-c2ccc(C(=O)O)cc2)o1)c1nc2ccccc2[nH]1 | inactive | 168 | 221 | inactive | 144 | inactive
Cn1c(=O)c2c(ncn2CC(O)CNc2cccc(Cl)c2)n(C)c1=O (stereo not given) | inactive | 47.1 | 101 | inactive | 363 | inactive
O=S(=O)(Cc1ccc(Cl)cc1)c1ccccc1-c1nnc(-c2ccc(Cl)cc2)o1 | inactive | 84 | 160 | inactive | 172 | inactive
CCCOc1ccc(OCCSc2nc3ccccc3n2CC(=O)O)cc1 | inactive | 60.2 | 87.7 | inactive | 35.1 | inactive
O=C(c1cccnc1SCCc1ccccc1)N1CCOCC1 | inactive | 77.3 | 101 | inactive | 64.8 | inactive
COc1ccc(Cn2c(O)c(/C=N/NC(=O)c3cccnc3)c3ccccc3c2=O)cc1 | inactive | 17.2 | 68.9 | inactive | 63.7 | inactive
Cc1cccc(CCSc2ncccc2C(=O)O)c1 | inactive | 119 | 320 | inactive | 97 | inactive
NC(=O)c1cc2ccccc2o/c1=N/NC(=O)c1cccs1 | inactive | 33.4 | 69.6 | inactive | 167 | inactive
O=C(O)Cc1coc2cc3c(cc12)CCC3 | inactive | 29.9 | 79.1 | inactive | 251 | inactive
Cn1c(NC(=S)Nc2ccccc2)nc2ccccc21 | inactive | 51.8 | 63.9 | inactive | 0 | inactive
CCOc1ccccc1C(=O)Nc1cccc(-c2ccc3nncn3n2)c1 | inactive | 33.5 | 73.1 | inactive | 194 | inactive
CCn1cc(C(=O)O)c(=O)c2cc(F)c(N/N=C/c3ccccc3)cc21 | inactive | 45.9 | 58.9 | inactive | 144 | inactive
O=[N+]([O-])c1cc(-c2ncccn2)c([N+](=O)[O-])s1 | inactive | 16.9 | 70.3 | inactive | 292 | inactive
Cc1ccc(C)c(N2CCN(C(=O)CN(C)S(=O)(=O)c3ccc4c(c3)CCC(=O)N4)CC2)c1 | inactive | 41.8 | 65.9 | inactive | 156 | inactive

SMILES | outcome [1] | fluorescence, percent of control (lower = inhibition) [2] [%] | GTP binding, percent of control [3] [%] | outcome [4] | GTP binding signal, raw median fluorescence (lower = inhibition) (MCF (arbitrary fluorescence units)) [5] | outcome [6]
Oc1ccc(NC(=S)N=Nc2c(O)[nH]c3ccccc23)cc1 | inactive | 16.7 | 62.5 | inactive | 62.8 | inactive
O=C1/C(=C\c2ccc(-c3ccccc3Cl)o2)SC(=S)N1CC1CCCO1 (stereo not given) | inactive | 29.8 | 35.9 | inactive | 116 | inactive
O=S(=O)(Nc1cccc(-c2cn3cccnc3n2)c1)c1ccccc1 | inactive | 34.9 | 48.7 | inactive | 114 | inactive
COc1cccc(-n2nc3c(=S)[nH]nc(C)c3c2C)c1 | inactive | 50.1 | 63.5 | inactive | 199 | inactive
COc1ccc(O)c(-c2cc(C(F)(F)C(F)F)nc(-c3ccccc3)n2)c1 | inactive | 106 | 177 | inactive | 183 | inactive
CSc1nc2ccc(NC(=O)C3CC(=O)N(Cc4ccco4)C3)cc2s1 (stereo not given) | inactive | 34 | 75.3 | inactive | 195 | inactive
O=[N+]([O-])c1cccc(S(=O)(=O)N2CCCC2)c1 | inactive | 52.4 | 63.8 | inactive | 205 | inactive
Cc1ccc(-n2c(SCc3cc(=O)n4ccsc4n3)nnc2-c2cccnc2)c(C)c1 | inactive | 79.6 | 157 | inactive | 178 | inactive
CCOC(=O)c1c(-c2ccc(C)cc2)csc1NC(=O)/C(C#N)=C/c1ccc(O)c(OC)c1 | inactive | 87.8 | 99.4 | inactive | 226 | inactive
CCOc1c2ccc(C(=O)N[C@H](C)C3CCCCC3)cc2nn1CCOC | inactive | 94.9 | 152 | inactive | 197 | inactive
S=C(Nc1ccc(Oc2ccccc2)cc1)NC1CCCCCC1 | inactive | 28 | 87.3 | inactive | 300 | inactive
O=C(O)c1cc(-c2ccc(/C=C3/SC(=S)N(Cc4ccccc4)C3=O)o2)ccc1Cl | inactive | 31.5 | 61.5 | inactive | 154 | inactive
CSc1nc2ccc(NS(=O)(=O)c3c(Cl)cccc3Cl)cc2s1 | inactive | 31.2 | 77.9 | inactive | 245 | inactive
O=[N+]([O-])c1ccc2c(c1)c(-c1ccccc1)nc1nncn12 | inactive | 31.3 | 72.1 | inactive | 203 | inactive
Cc1cc([N+](=O)[O-])ccc1N=Nc1c(N)[nH]n(-c2ccccc2)c1=O | inactive | 38.4 | 85 | inactive | 225 | inactive
Cc1cc(C(F)(F)F)c(C#N)c(SCC(=O)Nc2nc3ccccc3s2)n1 | inactive | 89.9 | 105 | inactive | 188 | inactive
CCN1/C(=C/C=C/c2oc3ccc4ccccc4c3[n+]2CC)Oc2ccc3ccccc3c21 | inactive | 59.4 | 108 | inactive | 275 | inactive
O=C(NC1CC2CCCC(C1)N2C(=O)Nc1ccc(Cl)c(C(F)(F)F)c1)C1CC1 (stereo not given) | inactive | 94.3 | 162 | inactive | 185 | inactive
NC(=S)N=Nc1c(O)[nH]c2cc(F)c(F)cc12 | inactive | 29.7 | 63.2 | inactive | 155 | inactive
CC1=C(C#N)c2nc(N)c(C#N)c(C)c2/C1=C\c1ccc(-c2ccccc2C(=O)O)o1 | inactive | 30.1 | 74.4 | inactive | 159 | inactive

SMILES | outcome [1] | fluorescence, percent of control (lower = inhibition) [2] [%] | GTP binding, percent of control [3] [%] | outcome [4] | GTP binding signal, raw median fluorescence (lower = inhibition) (MCF (arbitrary fluorescence units)) [5] | outcome [6]
O=c1c(/C=N/Nc2ccccc2)c(Sc2nnnn2-c2ccccc2)nc2ccccn12 | inactive | 107 | 114 | inactive | 308 | inactive
O=C(O)/C=C/C(=O)Nc1cccnc1 | inactive | 50.8 | 64.4 | inactive | 200 | inactive
CCc1nnc(NC(=O)CSc2nnc(CNc3ccc(F)cc3)n2C2CCCCC2)s1 | inactive | 52 | 72.6 | inactive | 0 | inactive
O=S(=O)(N/N=C\c1cccnc1)c1ccccc1 | inactive | 53.2 | 67.9 | inactive | 227 | inactive
COc1cc2c3nnc(-c4ccc(F)cc4)c-3cn(Cc3cccc(F)c3)c2cc1OC | inactive | 38.2 | 86.4 | inactive | 293 | inactive
N#Cc1c(Nc2ccccc2)c(/C=N/N=C/c2ccccc2)c[nH]c1=O | inactive | 35.5 | 81.7 | inactive | 211 | inactive
Cn1c(/C(C#N)=C/c2ccncc2)nc2ccccc21 | inactive | 36.7 | 87.2 | inactive | 266 | inactive
Cc1ccc(C2C(C#N)C(C#N)N3CCCN23)cc1 (stereo not given) | inactive | 99.2 | 156 | inactive | 200 | inactive
O=C(NNc1nc(-c2ccccc2)c2cc(Br)ccc2n1)c1ccc(S(=O)(=O)N2CCOCC2)cc1 | inactive | 40.3 | 53.5 | inactive | 124 | inactive
Cc1ccc(NC(=O)Nc2ccnc(-c3cccnc3)n2)cc1 | inactive | 36.6 | 73.3 | inactive | 162 | inactive
CCN(CC)S(=O)(=O)c1ccc2oc(C(=O)N3CCc4ccccc4C3)c(C)c2c1 | inactive | 59.3 | 78 | inactive | 0 | inactive
Cc1cccn2c(=O)c(/C=C3\SC(=S)N(CC(C)C)C3=O)c(NCCCOC(C)C)nc12 | inactive | 58.1 | 191 | inactive | 209 | inactive
Cc1cccc(CSCc2ccc(C(=O)O)o2)c1 | inactive | 58.1 | 86.9 | inactive | 28.5 | inactive
COc1ccc(C(=O)O)c(OCc2ccccc2C)c1 | inactive | 62.5 | 208 | inactive | 57.3 | inactive
COc1ccc(CNCc2sc(C(=O)O)cc2C)cc1OC | inactive | 59.2 | 78.1 | inactive | 32.2 | inactive
COc1cccc(-n2nc3c(-n4ncc(C#N)c4N)nnc(C)c3c2C)c1 | inactive | 54.8 | 64.6 | inactive | 212 | inactive
COc1cc2[nH]c(=S)nc(NC3CCCCCC3)c2cc1OC | inactive | 26.4 | 60.9 | inactive | 148 | inactive
CC(C)(C)c1ccc(OCCSc2nc3ccccc3n2CC(=O)O)cc1 | inactive | 52.3 | 87.1 | inactive | 35.4 | inactive
CC(=O)Nc1ccc(N=Cc2c(O)c(C(=O)Nc3ccccc3)cc3ccccc23)cc1 | inactive | 85.4 | 123 | inactive | 341 | inactive
N#Cc1c(-c2cccc(Br)c2)cc(-c2ccco2)[nH]c1=O | inactive | 23.1 | 58.9 | inactive | 182 | inactive

— PubChem BioAssay
